According to PubChem BioAssay (NCATS):
Inconclusive results are not listed. Where a call stands in place of a potency, no number is given. Activity calls are given as the source filed them. Unless noted, calls come from the whole dose curve; as a rule, active = well fitted curve in the direction sought with a large enough effect; inconclusive = small, poorly fitted or top-dose-only effect, or another doubt; inactive = no such curve, though single readings can be large; an effect the other way counts as inactive or inconclusive.

Key:
[1] = target: Ferritin light chain (Equus caballus) (UniProt P02791); experiment: qHTS Validation Assay for Identification of Novel General Anesthetics (AID 2323)
Procedure, shortened: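 Competitive displacement of profluorescent 1-aminoanthracene (1-AMA, 50% saturated solution in PBS) from 10 uM horse-spleen apoferritin. Compounds incubated 10 min at room temperature; fluorescence read at 380 nm excitation/535 nm emission, normalized to free 1-AMA and complex, fitted with four-parameter Hill equation.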

[2] = target: ATP-dependent DNA helicase Q1 (Homo sapiens) (UniProt P46063); experiment: qHTS Validation Assay for Inhibitors of RecQ-Like Dna Helicase 1 (RECQ1) (AID 2353)
Procedure, shortened: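 50 nM RECQ1T1 preincubated 15 min with compound in Tris pH 8.0 buffer with MgCl2, DTT, Tween-20 and 2.5 ug/ml poly(dI-dC); started with 200 nM TAMRA/BHQ-2 forked duplex and 2 mM ATP. Unwinding read as fluorescence (525/598 nm), two reads 2 h apart.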

[3] = Cytometric Cell-Based qHTS for Inhibitors of the mTORC1 Signaling Pathway in MEF (Tsc2-/-, p53-/-) Cells (AID 2660);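 note: percent of cells above a phospho-rpS6 to PI ratio cutoff in each well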
Procedure, shortened: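 Cells are plated, treated with compound for 24 hrs at 37 degree Celsius, then fixed, blocked and immunostained for phospho-rpS6 Ser235/236. Propidium iodide counterstain follows. Per-well % positive cells is derived from the PI-normalized phospho-S6 signal.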

[4] = High Content Imaging Cell-Based qHTS for Inhibitors of the mTORC1 Signaling Pathway in MEF (Tsc2-/-, p53-/-) Cells (AID 2666); conditions: at 38.3 µM (top of the series);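 note: percent of cells scored positive for phospho-rpS6 Ser235/236 immunostaining by imaging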
Procedure, shortened: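 Read-out: % positive cells per well, with thresholds from highest- and lowest-signal wells, based on phospho-rpS6 (Ser235/236) intensity normalized to Hoechst nuclear stain. Cells: Tsc2-/-, p53-/- MEFs carrying empty vector; compound 24 hrs, 37 degree Celsius.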

[5] = Cytometry Cell-Based qHTS for Inhibitors of the mTORC1 Signaling Pathway in MEF cells (AID 2668); note: potency is the fitted concentration of half-maximal effect
Procedure, shortened: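 WT MEFs (Tsc2-/-, p53-/- stably re-expressing WT Tsc2) in DMEM + 10% FBS received compounds 24 hrs after plating, for 24 hrs at 37 degree Celsius. Fixed cells stained with Alexa-488 anti-phospho-rpS6 Ser235/236 and propidium iodide; laser-scanning cytometry read-out.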

[6] = Validation screen for small molecules that induce DNA re-replication in MCF 10A normal breast cells (AID 463097); note: nearly all actives have a fitted effect of over 60% in size
Procedure, shortened: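 Readout: Hoechst nuclear fluorescence intensity, 405 ex / 500-530 em, by scanning plate imager; re-replication scored as increase in nuclei with elevated DNA content. Cells exposed to compound 48 hr, 37 C, 5% CO2 beforehand.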

[7] = target: Ubiquitin carboxyl-terminal hydrolase 2 (Homo sapiens) (UniProt O75604); experiment: qHTS Validation Assay for Inhibitors of Ubiquitin-specific Protease USP2a Using CHOP2 as the Reporter (AID 463106)
Procedure, shortened: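 USP2 core (10nM final) was preincubated with compound for 30min at RT in 20mM Tris-HCl pH 8.0, 2mM CaCl2, 2mM beta-mercaptoethanol, 0.05% CHAPS. Ub-CHOP2 and reporter substrate (25nM each) were added, and fluorescence (Ex 485/Em 531nm) was read after 60min.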

[8] = target: DNA polymerase III PolC-type (Bacillus subtilis (strain 168)) (UniProt P13267); experiment: qHTS Validation Assay for the Inhibitors of DNA Replication in Gram-Positive Bacteria (AID 485295); note: potency is the fitted concentration of half-maximal effect
Procedure, shortened: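 Reconstituted B. subtilis holoenzyme (Pol III, beta clamp, SSB, primase) was preincubated with compound at room temperature, then given single-stranded circular M13Gori plus dNTPs and NTPs. EDTA-containing PicoGreen stopped the reaction, and dsDNA product was read by fluorescence.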

[9] = qHTS Validation Assay to Find Inhibitors of Chronic Active B-Cell Receptor Signaling (AID 485345; active = well fitted curve in the direction sought with a large enough effect in the main read-out, with a control signal flat, not every such curve was filed as active)
Procedure, shortened: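 TMD8 ABC-DLBCL cells with dox-inducible green luciferase–IκBα fusion and red native luciferase; compounds 46 uM–3 nM, 4 h at 37C with doxycycline in 0.5% FBS IMDM. Green/red ratio normalized to basal and 10 uM MG-132.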

[10] = target: RecQ-like DNA helicase BLM (Homo sapiens) (UniProt P54132); experiment: qHTS Validation Assay for Inhibitors of Bloom's syndrome helicase (BLM) (AID 2364)
Procedure, shortened: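 BLM 50 nM in 25 mM Tris-HCl pH 8.0, 5 mM NaCl, 2 mM MgCl2, 1 mM DTT, 0.01% Tween-20, 2.5 ug/ml poly(dI-dC); 15 min cpd preinc, RT. Start: 200 nM forked DNA + 2 mM ATP (final). TAMRA read, 2 reads 2 h apart.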

Chain of DNA polymerase III PolC-type (Bacillus subtilis (strain 168)) (P13267 whole entry, looked up): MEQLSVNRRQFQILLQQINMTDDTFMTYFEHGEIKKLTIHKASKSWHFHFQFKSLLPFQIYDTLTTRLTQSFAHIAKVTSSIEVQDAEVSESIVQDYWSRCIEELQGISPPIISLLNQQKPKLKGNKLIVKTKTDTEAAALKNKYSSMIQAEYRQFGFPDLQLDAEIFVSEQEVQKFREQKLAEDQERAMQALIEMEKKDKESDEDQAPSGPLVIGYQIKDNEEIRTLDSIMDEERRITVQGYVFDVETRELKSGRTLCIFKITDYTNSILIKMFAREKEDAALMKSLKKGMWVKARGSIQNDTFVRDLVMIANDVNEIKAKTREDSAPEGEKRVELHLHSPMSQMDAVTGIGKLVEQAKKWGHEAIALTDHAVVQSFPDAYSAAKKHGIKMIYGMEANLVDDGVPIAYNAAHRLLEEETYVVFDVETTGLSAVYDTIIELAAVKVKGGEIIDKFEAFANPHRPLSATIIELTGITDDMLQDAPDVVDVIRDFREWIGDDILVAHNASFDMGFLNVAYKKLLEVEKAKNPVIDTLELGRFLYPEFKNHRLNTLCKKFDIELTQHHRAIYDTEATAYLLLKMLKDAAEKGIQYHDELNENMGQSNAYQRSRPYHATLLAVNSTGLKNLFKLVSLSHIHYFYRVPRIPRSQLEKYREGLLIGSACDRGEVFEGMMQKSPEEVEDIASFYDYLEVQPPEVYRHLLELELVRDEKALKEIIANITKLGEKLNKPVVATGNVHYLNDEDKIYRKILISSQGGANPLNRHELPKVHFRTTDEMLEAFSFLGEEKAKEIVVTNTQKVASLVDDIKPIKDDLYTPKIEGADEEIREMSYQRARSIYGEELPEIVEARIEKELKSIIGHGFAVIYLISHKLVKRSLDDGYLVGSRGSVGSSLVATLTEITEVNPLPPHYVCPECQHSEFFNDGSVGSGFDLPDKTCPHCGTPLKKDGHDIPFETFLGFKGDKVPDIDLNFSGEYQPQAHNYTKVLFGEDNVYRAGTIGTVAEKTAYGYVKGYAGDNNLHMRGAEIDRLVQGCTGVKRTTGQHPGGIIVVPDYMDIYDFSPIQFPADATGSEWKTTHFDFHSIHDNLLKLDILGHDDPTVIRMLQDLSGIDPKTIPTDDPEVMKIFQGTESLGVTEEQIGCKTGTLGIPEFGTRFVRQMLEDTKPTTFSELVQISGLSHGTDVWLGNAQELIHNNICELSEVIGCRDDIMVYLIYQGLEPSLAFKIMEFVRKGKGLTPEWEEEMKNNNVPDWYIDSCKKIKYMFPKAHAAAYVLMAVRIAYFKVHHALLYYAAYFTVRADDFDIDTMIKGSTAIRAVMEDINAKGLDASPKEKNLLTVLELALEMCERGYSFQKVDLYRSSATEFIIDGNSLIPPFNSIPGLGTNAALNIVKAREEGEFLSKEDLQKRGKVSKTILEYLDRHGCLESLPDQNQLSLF
Chain of ATP-dependent DNA helicase Q1 (Homo sapiens) (P46063 whole entry, looked up): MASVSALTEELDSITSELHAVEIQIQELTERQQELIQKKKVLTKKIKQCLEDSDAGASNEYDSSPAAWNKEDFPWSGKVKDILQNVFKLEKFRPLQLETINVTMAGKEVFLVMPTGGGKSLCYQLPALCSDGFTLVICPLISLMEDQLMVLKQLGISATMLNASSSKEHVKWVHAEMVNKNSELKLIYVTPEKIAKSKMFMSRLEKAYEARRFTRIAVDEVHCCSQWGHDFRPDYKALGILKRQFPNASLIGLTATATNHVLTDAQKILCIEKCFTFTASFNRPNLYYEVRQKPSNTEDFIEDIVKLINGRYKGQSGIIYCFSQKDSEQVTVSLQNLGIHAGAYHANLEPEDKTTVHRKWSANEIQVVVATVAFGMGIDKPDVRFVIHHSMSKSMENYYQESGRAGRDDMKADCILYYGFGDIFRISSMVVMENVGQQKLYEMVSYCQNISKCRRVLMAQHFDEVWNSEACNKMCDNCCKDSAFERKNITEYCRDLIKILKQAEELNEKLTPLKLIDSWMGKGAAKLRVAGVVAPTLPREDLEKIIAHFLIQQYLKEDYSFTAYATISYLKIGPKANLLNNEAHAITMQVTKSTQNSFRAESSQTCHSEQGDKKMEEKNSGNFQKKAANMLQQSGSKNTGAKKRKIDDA
Chain of Ferritin light chain (Equus caballus) (P02791 2-175 limits assumed): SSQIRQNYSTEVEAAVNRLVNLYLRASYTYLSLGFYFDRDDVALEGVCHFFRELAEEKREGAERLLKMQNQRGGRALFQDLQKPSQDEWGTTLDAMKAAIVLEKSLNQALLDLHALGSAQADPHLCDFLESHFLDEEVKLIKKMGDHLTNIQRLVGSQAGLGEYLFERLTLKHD
Chain of RecQ-like DNA helicase BLM (Homo sapiens) (P54132 whole entry, looked up): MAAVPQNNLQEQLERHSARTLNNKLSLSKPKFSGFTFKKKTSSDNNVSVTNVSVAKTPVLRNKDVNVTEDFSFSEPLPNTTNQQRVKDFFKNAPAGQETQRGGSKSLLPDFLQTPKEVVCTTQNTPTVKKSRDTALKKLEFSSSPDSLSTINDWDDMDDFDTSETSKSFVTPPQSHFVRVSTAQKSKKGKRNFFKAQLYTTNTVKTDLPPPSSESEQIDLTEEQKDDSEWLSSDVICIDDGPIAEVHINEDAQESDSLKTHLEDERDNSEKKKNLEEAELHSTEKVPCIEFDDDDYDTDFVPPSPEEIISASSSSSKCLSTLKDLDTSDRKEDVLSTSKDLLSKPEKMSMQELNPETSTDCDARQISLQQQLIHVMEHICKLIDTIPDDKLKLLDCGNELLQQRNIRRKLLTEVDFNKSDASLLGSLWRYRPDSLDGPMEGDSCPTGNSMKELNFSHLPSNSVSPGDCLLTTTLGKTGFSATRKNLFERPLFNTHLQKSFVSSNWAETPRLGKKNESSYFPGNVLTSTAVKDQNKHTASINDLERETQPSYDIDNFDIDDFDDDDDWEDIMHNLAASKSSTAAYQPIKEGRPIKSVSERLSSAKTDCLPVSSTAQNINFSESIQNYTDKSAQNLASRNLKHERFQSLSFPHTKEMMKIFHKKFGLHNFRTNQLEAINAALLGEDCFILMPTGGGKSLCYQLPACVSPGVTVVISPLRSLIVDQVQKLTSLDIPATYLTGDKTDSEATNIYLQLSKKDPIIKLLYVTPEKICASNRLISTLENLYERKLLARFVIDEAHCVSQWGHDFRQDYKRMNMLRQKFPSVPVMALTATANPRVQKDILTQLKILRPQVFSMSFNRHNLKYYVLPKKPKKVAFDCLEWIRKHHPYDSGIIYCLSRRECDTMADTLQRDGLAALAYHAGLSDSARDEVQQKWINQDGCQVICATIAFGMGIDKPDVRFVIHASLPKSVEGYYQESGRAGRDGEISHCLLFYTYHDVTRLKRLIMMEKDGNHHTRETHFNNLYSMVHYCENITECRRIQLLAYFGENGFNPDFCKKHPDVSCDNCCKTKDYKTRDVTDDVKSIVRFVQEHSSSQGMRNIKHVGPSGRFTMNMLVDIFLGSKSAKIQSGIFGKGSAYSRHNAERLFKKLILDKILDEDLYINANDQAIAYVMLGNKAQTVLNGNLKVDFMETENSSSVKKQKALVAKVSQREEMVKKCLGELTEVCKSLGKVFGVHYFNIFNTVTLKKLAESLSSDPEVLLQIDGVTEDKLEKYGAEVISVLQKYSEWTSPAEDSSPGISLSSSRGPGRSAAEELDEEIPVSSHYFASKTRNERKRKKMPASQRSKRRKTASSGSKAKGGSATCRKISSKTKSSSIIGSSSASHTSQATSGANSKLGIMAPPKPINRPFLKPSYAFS
Chain of Ubiquitin carboxyl-terminal hydrolase 2 (Homo sapiens) (O75604 whole entry, looked up): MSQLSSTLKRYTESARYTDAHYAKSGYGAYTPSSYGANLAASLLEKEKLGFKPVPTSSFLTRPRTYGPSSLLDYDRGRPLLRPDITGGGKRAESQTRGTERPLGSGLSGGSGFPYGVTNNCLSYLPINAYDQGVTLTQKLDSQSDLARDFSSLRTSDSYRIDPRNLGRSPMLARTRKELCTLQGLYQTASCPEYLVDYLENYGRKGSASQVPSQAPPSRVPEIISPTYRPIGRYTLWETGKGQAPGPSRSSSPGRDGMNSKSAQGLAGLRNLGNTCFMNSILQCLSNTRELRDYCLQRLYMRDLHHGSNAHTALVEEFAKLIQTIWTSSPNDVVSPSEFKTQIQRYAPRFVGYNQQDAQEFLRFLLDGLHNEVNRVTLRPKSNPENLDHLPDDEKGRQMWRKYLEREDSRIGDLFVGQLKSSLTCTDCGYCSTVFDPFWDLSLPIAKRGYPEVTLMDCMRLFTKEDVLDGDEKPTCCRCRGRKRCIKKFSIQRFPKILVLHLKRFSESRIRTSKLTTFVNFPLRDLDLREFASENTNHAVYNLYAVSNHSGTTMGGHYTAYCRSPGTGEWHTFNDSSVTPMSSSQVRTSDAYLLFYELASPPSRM

Structure (SMILES)	outcome [1]	outcome [2]	outcome [3]	outcome [4]	Potency [5]	outcome [6]	outcome [7]	Potency [8]	outcome [9]	outcome [10]
C[N+]1(CCCCC[N+]2(C)CCCC2)CCCC1	inactive	inactive	inactive	inactive	inactive	inactive	inactive	inactive	inactive	–
CCCC1O[C@@H]2C[C@H]3[C@@H]4CCC5=CC(=O)C=C[C@]5(C)[C@H]4[C@@H](O)C[C@]3(C)[C@]2(C(=O)CO)O1 (stereo partly drawn)	–	–	inactive	inactive	inactive	–	inactive	inactive	–	–
Oc1ccc(O)cc1	inactive	inactive	–	–	–	–	inactive	5320 nM (active)	inactive	–
C1CCc2nnnn2CC1	inactive	inactive	inactive	–	inactive	inactive	inactive	inactive	inactive	–
CC(=O)O[C@H]1C[C@@H]2CC[C@@H]3[C@H](CC[C@@]4(C)[C@H]3C[C@H]([N+]3(C)CCCCC3)[C@@H]4OC(C)=O)[C@@]2(C)C[C@@H]1[N+]1(C)CCCCC1	–	–	–	inactive	inactive	–	inactive	inactive	inactive	–
COc1cc(NS(C)(=O)=O)ccc1Nc1c2ccccc2nc2ccccc12	inactive	–	–	inactive	521 nM (active)	–	inactive	–	–	–
C[C@]12CC[C@@H]3c4ccc(O)cc4CC[C@H]3[C@@H]1CC[C@@H]2O	inactive	inactive	inactive	inactive	inactive	inactive	inactive	inactive	–	–
CC(C)C[C@H]1C(=O)N2CCC[C@H]2[C@]2(O)O[C@](NC(=O)[C@@H]3C=C4c5cccc6[nH]c(Br)c(c56)C[C@H]4N(C)C3)(C(C)C)C(=O)N12	–	–	inactive	inactive	–	–	inactive	inactive	inactive	–
N[C@@H](Cc1cnc[nH]1)C(=O)O	inactive	inactive	inactive	inactive	inactive	inactive	inactive	inactive	inactive	–
CCC(NC(C)C)C(O)c1ccc(O)c(O)c1 (stereo not drawn)	inactive	inactive	inactive	inactive	inactive	inactive	inactive	inactive	inactive	–
CC(C)NC[C@@H](O)COc1cccc2ccccc12	inactive	inactive	–	–	–	inactive	–	–	–	inactive
CC(C)COC(=O)OCN1C(=O)CN(CCN2CC(=O)N(COC(=O)OCC(C)C)C(=O)C2)CC1=O	–	inactive	inactive	inactive	inactive	inactive	inactive	inactive	inactive	inactive
CNCCC(Oc1ccccc1C)c1ccccc1 (stereo not drawn)	inactive	inactive	inactive	inactive	inactive	inactive	inactive	inactive	inactive	–
CC[C@H](C)C(=O)O[C@H]1CCC=C2C=C[C@H](C)[C@H](CC[C@@H]3C[C@@H](O)CC(=O)O3)[C@H]21	–	–	inactive	inactive	–	–	inactive	inactive	–	–
O=C1CCC(c2ccc(-n3ccnc3)cc2)=NN1	inactive	inactive	inactive	inactive	inactive	inactive	inactive	inactive	inactive	inactive
